# In PubChem BioAssay (Tox21):
# “And” between values parts separate entries of the source, which are not always exact repeats. Identical values can stand only once. Results filed as inconclusive are left out. A call without a number means that no potency is given here. The source made the active and inactive calls. Calls follow the shape of the dose curve; as a rule, active = well fitted inhibition curve with a large enough effect in the repeat runs; inconclusive = weak or mixed curves; inactive = no such curve, though single readings can be large or run the other way.
# Molecular target: Cytochrome P450 2D6 (Homo sapiens) (UniProt P10635)
# Experiment: Cytochrome P450 Family 2 Subfamily D Member 6 (CYP2D6) small molecule antagonists: luciferase reporter qHTS assay (AID 1671196); also: nearly all actives have a fitted effect of over 50% in size
# Conditions: P450-Glo CYP2D6 enzyme assay, luciferin luminescence, 1 h; series mostly up to 115 µM
# Description: U.S. Tox21 Program National Center for Advancing Translational Sciences [NCATS] U.S. Environmental Protection Agency [EPA] National Institutes of Environmental Health Sciences [NIEHS] National Toxicology Program [NTP] U.S. Food and Drug Administration [FDA] Tox21 Assay Overview: Cytochrome P450 (CYP) enzymes are membrane-bound hemeproteins that play a key role in metabolism of drugs and xenobiotics. Evaluation of the effect of chemicals on CYP isozymes is useful to minimize the adverse drug reactions and toxicities in drug development process. Tox21 chemicals were tested for their effect on CYP enzyme activities by using P450-Glo (TM) screening systems (Promega Corporation, Madison, WI). These systems provide a luminescent method containing proluciferin substrates and are converted to luciferin products by CYP isozymes. The luciferin products formed are detected with a luciferin detection reagent, and the amount of light produced is proportional to CYP activity. P450-Glo (TM) CYP2D6 screening system (Catalog. No. V9890) was used to detect the compounds that interfere in CYP2D6 activity.
# Tox21 Assay Protocol Summary: Two ul of enzyme-substrate mix was dispensed into medium binding white/solid 1536-well plates (Greiner Bio-One North America Inc., Monroe, NC) using a BioRaptr Flying Reagent Dispenser (FRD, Beckman Coulter, Brea, CA). […] The assay plates were incubated at room temperature for 10 min. Then 2 ul of NADPH regeneration solution was added to each well of the assay plates using an FRD and incubated at room temperature for 1 h. The reaction was stopped by adding 4 ul of detection reagent using an FRD and after 20 min incubation at room temperature the luminescence signal was measured using a ViewLux plate reader (Perkin Elmer, Shelton, CT). Data were expressed as relative luminescence units.
# Potency is read from the fitted curve at half-maximal effect.
# Sequence of Cytochrome P450 2D6 (Homo sapiens) (P10635 whole entry, looked up): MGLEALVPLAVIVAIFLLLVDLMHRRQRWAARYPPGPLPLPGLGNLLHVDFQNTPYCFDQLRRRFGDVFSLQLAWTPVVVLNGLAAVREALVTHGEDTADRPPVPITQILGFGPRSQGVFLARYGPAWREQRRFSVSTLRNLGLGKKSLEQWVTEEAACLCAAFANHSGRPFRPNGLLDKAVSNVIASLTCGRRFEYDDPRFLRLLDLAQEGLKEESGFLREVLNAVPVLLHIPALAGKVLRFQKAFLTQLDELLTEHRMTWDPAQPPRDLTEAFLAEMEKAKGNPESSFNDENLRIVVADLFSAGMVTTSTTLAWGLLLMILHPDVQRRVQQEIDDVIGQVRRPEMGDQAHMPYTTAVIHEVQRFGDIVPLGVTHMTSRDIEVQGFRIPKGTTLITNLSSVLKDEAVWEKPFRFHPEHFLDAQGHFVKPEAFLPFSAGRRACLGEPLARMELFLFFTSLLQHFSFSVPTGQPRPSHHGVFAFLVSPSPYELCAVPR
Structure (SMILES),Potency,"activity change, negative = inhibition"
c1cc[nH]c1,inactive,
CO[Si](CCC1CCC2OC2C1)(OC)OC (stereo not given),inactive,
CCC1CCCCC1,inactive,
CC1=CP(=O)(c2ccccc2)CC1 (stereo not given),inactive,
CC[N+](CC)(CC)Cc1ccccc1,35.6 µM (active),
COc1cc(C=C2CCC/C(=C\c3ccc(O)c(OC)c3)C2=O)ccc1O,inactive,
CC(C)(C)c1cc(/C=C2\SC(=N)NC2=O)cc(C(C)(C)C)c1O,39.9 µM (active),
O=C(c1ccccc1)c1cc(Cl)ccc1O,37.9 µM (active),
CCCN(CCc1cccs1)[C@H]1CCc2c(O)cccc2C1,0.389 µM (active),
C#CC(O)CCC (stereo not given),inactive,
CCCCNc1c(C(=O)OCC)c(C)nc2c1cnn2CC,inactive,
Cc1ccc(CCn2c3c(c4cc(Cl)ccc42)CN(C)CC3)cn1,7.76 µM (active),
CN(C)c1ccc(N=NS(=O)(=O)O)cc1,7.94 µM (active),
NC(=O)c1nc(-c2cccc(-c3cc(F)ccc3OCC(F)(F)C(F)(F)F)c2)n[nH]1,79.6 µM (active),
CC(C)=C1CC[C@@H](C)CC1=O,inactive,
CCCC(O)C(O)CO (stereo not given),inactive,
CCCCCCCCCC(=O)N(C)C,inactive,
CCN(CC)CCNc1ccc(CO)c2sc3ccccc3c(=O)c12,3.47 µM (active),
CN1CN(C)CN(C)C1,inactive,
CC(C)(C)c1n[nH]c(=O)n(N)c1=O,inactive,

Structure (SMILES),Potency,"activity change, negative = inhibition"
CC(=O)C=O,inactive,
C/C=C/c1ccc(OC)c(OC)c1,inactive,
C=CC(C)C#N (stereo not given),inactive,
COc1ccc(-n2nc(CCC(=O)N(C)O)cc2-c2ccc(Cl)cc2)cc1,15.5 µM (active),
CCCCCCCC/C=C\CCCCCCCC(=O)OCCOC(=O)CCCCCCC/C=C\CCCCCCCC,46.5 µM (active),
CCOC(=O)COc1ccc(C)cc1,inactive,
CCCCCCCCCCCCCC[n+]1ccccc1,1.78 µM (active),
C=CC(=O)OCCN(CC)CC,inactive,
CCCCCCOc1ccc(O)cc1,79.6 µM (active),
CCOC(=O)[C@@](C)(N)Cc1ccc(O)c(O)c1,8.71 µM (active),
CCO[Si](C)(C)OCC,inactive,
CCCCCCCC(OC)OC,inactive,
CC(C)c1cccc(C(C)C)c1N1C(=O)c2ccc(O)cc2C1=O,31.7 µM (active),
CN1CCN(C2Cc3ccccc3Sc3ccc(Cl)cc32)CC1 (stereo not given),0.347 µM (active),
CCN(CC)CCCN(c1ccccc1)C1Cc2ccccc2C1,0.389 µM (active),
CCCCCCCOC(=O)c1ccccc1C(=O)OCCCCCCC,inactive,
O=C=NCc1cccc(CN=C=O)c1,,-24.5% [at 23.6 µM] (inactive)
CCCCCCCCCCCCOC(=O)c1cc(O)c(O)c(O)c1,28.2 µM (active) and 31.7 µM (active),
CCCCCCCCCCCCCc1ccccc1,inactive,
COc1cccc(OC)c1O,6.33 µM (active),
